# Assay outcomes (PubChem)
# SENP7 block: SENP7 protease inhibitors, primary screen, biochemical, luminescence, uHTS. 1.5% of 330,000 active. inhibition, % at 5 µM. AID 434973, 2010. recombinant SENP7, Z-RLRGG-aminoluciferin luminescence, 40 min;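 active = inhibition above about 50% at the single test dose, limit read from the data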;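 also: plate controls were DMSO with enzyme for no effect and no enzyme buffer wells for full effect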
# SENP8 block-1: human SENP8 protease inhibitors, primary screen, biochemical, fluorescence, Nedd8 protein substrate, uHTS. inhibition, % at 20 µM. recombinant SENP8. Sentrin-specific protease 8 (Homo sapiens), Q96LD8. 0.64% of 360,000 active; in the data active = inhibition mostly above about 40%, no sharp cut-off; inactive = mostly below about 27%
# SENP8 block-2: SENP8 protease inhibitors, primary screen, biochemical, luminescence | Sentrin-specific protease 8 (Homo sapiens), Q96LD8 | purified SENP8, Z-RLRGG-aminoluciferin cleavage | inhibition, % at 10 µM | 1.2% of 330,000 active; in the data active = inhibition above about 50%
# Platelet DG rel: inhibitors of platelet dense granule secretion, primary screen, cell-based, MLPCN, human platelets | human platelet-rich plasma, SFLLRN dense granule ATP release, luminescence | 0.22% of 300,000 active | inhibition, %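 (compounds screened at 7.5 µM in platelet-rich plasma)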 | AID 1663, 2009;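 active = mean replicate score, as percent of positive control, at or above 50; inconclusive = mean below 50 but at least one replicate at or above 50; inactive = mean and every replicate below 50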
# SENP6 inh: SENP6 protease inhibitors, primary screen, biochemical, luminescence, uHTS; Sentrin-specific protease 6 (Homo sapiens), Q9GZR1; Recombinant SENP6 catalytic domain, aminoluciferin luminescence; inhibition, % at 10 µM; 1.8% of 330,000 active;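 active = inhibition above about 50% at the single tested dose, limit read from the data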;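 also: plate controls were DMSO wells with enzyme for no effect and DMSO wells lacking enzyme for full effect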
# Target sequence (Q9GZR1 628-1112 limits assumed): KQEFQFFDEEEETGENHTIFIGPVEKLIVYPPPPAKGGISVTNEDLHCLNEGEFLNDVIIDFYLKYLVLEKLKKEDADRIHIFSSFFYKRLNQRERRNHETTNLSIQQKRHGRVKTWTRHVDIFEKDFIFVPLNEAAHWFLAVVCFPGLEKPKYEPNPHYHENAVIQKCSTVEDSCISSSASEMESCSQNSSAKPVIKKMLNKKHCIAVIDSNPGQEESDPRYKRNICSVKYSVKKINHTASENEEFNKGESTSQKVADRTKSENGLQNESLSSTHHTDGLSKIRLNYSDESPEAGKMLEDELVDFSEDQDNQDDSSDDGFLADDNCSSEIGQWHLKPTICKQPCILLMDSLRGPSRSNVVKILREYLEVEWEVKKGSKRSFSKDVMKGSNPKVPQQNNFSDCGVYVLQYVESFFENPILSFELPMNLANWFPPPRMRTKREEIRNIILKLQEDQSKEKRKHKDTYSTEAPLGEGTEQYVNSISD
# SENP8 confirm: SENP8 protease inhibitors, retest, confirmation, biochemical, luminescence, single concentration. shares compounds with SENP7 block. Recombinant SENP8, Z-RLRGG-aminoluciferin luminescence, 60 min. inhibition, % at 12.5 µM. 40% of 6,200 active;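 active = mean inhibition across replicates above about 50%, limit read from the data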
# SENP6 conf: SENP6 protease inhibitors, confirmation, biochemical, luminescence, single concentration. inhibition, % at 12.5 µM. shares compounds with SENP7 block. AID 488915, 2010. recombinant SENP6, Z-RLRGG-aminoluciferin luminescence. 58% of 6,200 active
# SENP7 conf: SENP7 protease inhibitors, retest, confirmation, biochemical, luminescence, single concentration. shares compounds with SENP7 block. recombinant SENP7, Z-RLRGG-aminoluciferin luminescence, 40 min. inhibition, % at 12.5 µM. 69% of 6,200 active
# Casp3 SENP sel: caspase-3 protease inhibitors, confirmation, selectivity assay for SENP inhibitor project, biochemical, single concentration; shares compounds with SENP7 block; purified caspase-3, Z-DEVD-aminoluciferin luminescence, 60 min; inhibition, % at 12.5 µM; 60% of 6,200 active; AID 488918, 2010;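 active = mean inhibition above about 50%, limit read from the data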;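 also: plate controls were enzyme with DMSO for no effect and wells without caspase-3 for full effect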
# SENP luc ctr: interferes with luciferase luminescence in SENP counter-screen | Pre-incubated SENP8/Z-RLRGG-aminoluciferin, luciferase luminescence interference | inhibition, % at 12.5 µM | shares compounds with SENP7 block | 39% of 6,200 active;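 active = mean inhibition above about 50% when retested at one dose, limit read from the data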;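 also: plate controls were DMSO wells with completed reaction for no effect and substrate without enzyme for full effect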
# The depositor's hits bear a star; i = inactive; ? = inconclusive; nt = no result given. Compounds with a hit are over-represented: about 2.4% of the library has one in this group of screens.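 The calls were made as follows, unless noted: active = mean inhibition above about 50% in the one-dose retest (limit read from the data); inactive = the rest.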
SMILES,SENP7 block,SENP8 block-1,SENP8 block-2,Platelet DG rel,SENP6 inh,SENP8 confirm,SENP6 conf,SENP7 conf,Casp3 SENP sel,SENP luc ctr
CC1(C)Cc2c(sc(NC(=O)Nc3ccccc3)c2C(N)=O)CO1,53*,-84,56*,12,68*,-3,52*,80*,52*,33
COc1ccc2c(c1)oc(=O)c1cc(OC)ccc12,80*,-212,46,3,65*,42,43,63*,65*,27
Cc1c(Cl)cccc1N=C1SCCN1C(=O)CN1C(=O)NC2(CCCC2)C1=O,0,0,1,2,-16,nt,nt,nt,nt,nt
CCOC(=O)c1ccc(NC(=O)/C=C/c2cccs2)cc1,79*,-56,62*,2,81*,53*,53*,84*,32,38
CC(=O)c1cccc(S(=O)(=O)N2CCC(C(=O)Oc3ccc(-c4nnco4)cc3)CC2)c1,1,0,7,nt,4,nt,nt,nt,nt,nt
COc1ccc(C=C2C(=O)c3ccccc3C2=O)cc1O,96*,13,94*,30,95*,98*,98*,102*,94*,20
CCN1CC2([N+](=O)[O-])C=CC(=O)C([N+](=O)[O-])(C1)C2CC(=O)c1ccccc1 (stereo not given),10,35,-1,-2,4,nt,nt,nt,nt,nt
Cc1nnc(NC(=O)c2ccc3ccccc3c2)s1,58*,-20,-1,-3,12,-5,-2,-1,12,-2
Cc1cccc(C(=O)n2c(=S)nc3cc(C)ccn32)c1,81*,-20,58*,30,75*,63*,72*,87*,46,30
CCN(CC)CCNC(=O)C(=O)NCC1OCCN1S(=O)(=O)c1ccc([N+](=O)[O-])cc1 (stereo not given),4,20,-5,1,5,nt,nt,nt,nt,nt
COc1ccc(NC(=O)c2cc3ccccc3cc2O)cc1,13,20,50,16,51*,25,33,88*,44,8
Cc1csc(C(C#N)C(=O)c2cc3ccccc3o2)n1 (stereo not given),14,14,54*,1,59*,31,73*,86*,79*,46
O=C(Nc1ncc([N+](=O)[O-])s1)c1ccco1,92*,16,91*,13,92*,93*,93*,102*,98*,66*
N/C(=N\OC(=O)c1cccs1)c1cccnc1,2,12,-2,10,19,nt,nt,nt,nt,nt
O=C(Nc1nc2ccccc2[nH]1)c1cccs1,69*,-19,45,8,17,43,73*,89*,88*,10
Cc1[nH]n(C(N)=S)c(=O)c1N=Nc1ccccc1C(F)(F)F,2,18,34,4,54*,56*,53*,77*,nt,50*
O=C(NCC(=O)N1CCN(Cc2ccccc2)CC1)c1cc(Cl)cc([N+](=O)[O-])c1,5,15,1,nt,-8,nt,nt,nt,nt,nt
Cc1ccc2nc(N3C(=O)C(O)=C(C(=O)c4ccco4)C3c3ccc(O)cc3)sc2c1 (stereo not given),-2,-28,0,-13,31,nt,nt,nt,nt,nt
CC(C)CN(C(=O)C(c1ccccc1)c1ccccc1)c1c(N)n(CC(C)C)c(=O)[nH]c1=O,7,2,5,12,-26,nt,nt,nt,nt,nt
Cc1nc(NC(=O)c2cccc(Cl)c2)sc1C(=O)N1CCCCC1,68*,-40,57*,-10,72*,2,30,6,3,10
Cc1ccc(NC(=O)CSc2nnnn2C)cc1S(=O)(=O)N1CCCCC1,nt,5,nt,nt,nt,nt,nt,nt,nt,nt
CC1CC(=O)NN1C(=O)c1ccccc1 (stereo not given),-6,14,0,8,-12,nt,nt,nt,nt,nt
CCOc1ccc(NC(=O)c2ccccn2)cc1,92*,6,81*,31,91*,92*,92*,100*,96*,89*
C=C(Cl)COc1ccc2c(CC)cc(=O)oc2c1,57*,-129,-20,nt,-18,6,6,6,3,0
S=C(NCCC1=CCCCC1)NCc1ccco1,-7,0,-3,-3,-14,nt,nt,nt,nt,nt
SMILES,SENP7 block,SENP8 block-1,SENP8 block-2,Platelet DG rel,SENP6 inh,SENP8 confirm,SENP6 conf,SENP7 conf,Casp3 SENP sel,SENP luc ctr
CC(=O)Nc1ccc(NC(=O)C(C)Oc2ccccc2C(=O)NCc2ccccc2)cc1 (stereo not given),0,1,-2,nt,1,nt,nt,nt,nt,nt
COc1ccccc1-c1nc2ccccc2nc1-c1ccccc1OC,-6,-248,4,-50,0,nt,nt,nt,nt,nt
CC(C)Oc1ccc(S(=O)(=O)N2CCOCC2)cc1NC(=O)Cc1c(F)cccc1Cl,-12,12,-2,-2,-13,nt,nt,nt,nt,nt
O=C(Nc1ccc(-c2noc(-c3cccs3)n2)cc1)c1cccnc1,55*,7,20,2,38,5,41,68*,26,7
NC(=O)c1ccsc1NC(=O)c1ccc(S(=O)(=O)N2CCCCC2)cc1,50,-21,58*,18,67*,57*,72*,92*,56*,23
O=C(OCC(=O)N1CCC(c2ccccc2)=N1)c1ccc([N+](=O)[O-])s1,15,25,63*,-2,56*,37,74*,26,9,7
CC12CCC(=O)N1C(C(=O)NNC(=O)c1ccccc1Cl)CS2 (stereo not given),-6,2,-1,nt,2,nt,nt,nt,nt,nt
O=C(c1cc(-c2cccc(Cl)c2)on1)N1CCCC1,2,6,-8,-23,-12,nt,nt,nt,nt,nt
Cc1nn(C(=O)c2cccs2)c(N)c1-c1ccccc1,1,2,-3,47,29,nt,nt,nt,nt,nt
CCOC(=O)CC/C(=N\NC(N)=O)c1ccc(OC)c(Cl)c1,-3,15,-3,4,-5,nt,nt,nt,nt,nt
